Screens (PubChem)
Giardia kill: Giardia lamblia killing; Giardia lamblia trophozoite viability; activity change, % at 7.66 µM, hits read low; 340,000 tested, 0.15% active; in the data active means activity change below about -80%; inconclusive means between about -30% and that limit;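 further: parasites exposed to compound for two days anaerobically before the ATP read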
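Luminescent ATP signal served as the viability read-out, measured 15-30 min after adding ATP detection reagent to trophozoites that had been incubated with compounds for 48 hrs at 37 deg C anaerobically at 100 cells/well.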
USP1 inh: blocks the human USP1/UAF1 deubiquitinase complex | O94782 | recombinant USP1/UAF1, Ub-Rhodamine cleavage fluorescence | Potency, µM (highest dose often 57.1 µM), without a hit: at the highest dose activity change, negative = inhibition, hits mostly inhibitors | 390,000 tested, 0.23% active | AID 743255; active means well fitted inhibition curve with a large enough effect; inconclusive means small, poorly fitted or top-dose-only effect; inactive means no such curve, though single readings can be large or run the other way; further: potency means the concentration at half of the fitted maximal effect; nearly all actives have a fitted effect of over 60% in size
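1 nM enzyme complex + cpd, 15 min RT; start with Ub-Rho 150nM final; kinetic fluorescence ex 480/em 540, 6 reads q60 s. Buffer 50mM HEPES pH 7.8, 0.5mM EDTA, 0.1 mg/ml BSA, 1mM TCEP, 0.01% Tween-20.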
KCNH2 3.1 inh: KCNH2 3.1 (human) potassium channel inhibition; AID 720553; U2OS KCNH2 3.1, thallium flux FluxOr; active compounds read low; activity change, % (tested at about 1.8 µM); 340,000 tested, 0.95% active;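 active means maximum activity change below -70%; inconclusive means maximum activity change from -70% to -50%; inactive means maximum activity change above -50%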;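 further: thallium influx rate constant from kinetic fluorescence after stimulation buffer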
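Kinetic fluorescence (2 min after stimulation buffer) measures Tl+ influx through KCNH2 3.1 expressed by viral transduction in U2OS cells; the rate constant is normalized against DMSO controls serving as positive and negative references.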
Coupling enz: counter-screen for Giardia aldolase inhibitors: coupling enzyme system. coupling enzyme system counterscreen, AmpLite Red fluorescence. activity change, negative = inhibition, % at 58.2 µM, hits read low. 290,000 tested, 0.67% active. AID 2472; in the data active means activity change below about -30%
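Compounds tested against the coupling enzymes alone at 57.5 uM final; readout was AmpLite Red fluorescence (525/598 nm) after 20 min at RT.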
KCNH2 WT inh: blocks the wildtype human KCNH2 potassium channel | activity change, % at 1.84 µM | Q12809 | 340,000 tested, 0.37% active | U2OS, BacMam KCNH2, thallium flux FluxOr; active compounds read low;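 active means maximum activity change below -70%; inconclusive means maximum activity change between -70% and -50%; inactive means maximum activity change above -50%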
Target sequence (Q12809 whole entry, looked up): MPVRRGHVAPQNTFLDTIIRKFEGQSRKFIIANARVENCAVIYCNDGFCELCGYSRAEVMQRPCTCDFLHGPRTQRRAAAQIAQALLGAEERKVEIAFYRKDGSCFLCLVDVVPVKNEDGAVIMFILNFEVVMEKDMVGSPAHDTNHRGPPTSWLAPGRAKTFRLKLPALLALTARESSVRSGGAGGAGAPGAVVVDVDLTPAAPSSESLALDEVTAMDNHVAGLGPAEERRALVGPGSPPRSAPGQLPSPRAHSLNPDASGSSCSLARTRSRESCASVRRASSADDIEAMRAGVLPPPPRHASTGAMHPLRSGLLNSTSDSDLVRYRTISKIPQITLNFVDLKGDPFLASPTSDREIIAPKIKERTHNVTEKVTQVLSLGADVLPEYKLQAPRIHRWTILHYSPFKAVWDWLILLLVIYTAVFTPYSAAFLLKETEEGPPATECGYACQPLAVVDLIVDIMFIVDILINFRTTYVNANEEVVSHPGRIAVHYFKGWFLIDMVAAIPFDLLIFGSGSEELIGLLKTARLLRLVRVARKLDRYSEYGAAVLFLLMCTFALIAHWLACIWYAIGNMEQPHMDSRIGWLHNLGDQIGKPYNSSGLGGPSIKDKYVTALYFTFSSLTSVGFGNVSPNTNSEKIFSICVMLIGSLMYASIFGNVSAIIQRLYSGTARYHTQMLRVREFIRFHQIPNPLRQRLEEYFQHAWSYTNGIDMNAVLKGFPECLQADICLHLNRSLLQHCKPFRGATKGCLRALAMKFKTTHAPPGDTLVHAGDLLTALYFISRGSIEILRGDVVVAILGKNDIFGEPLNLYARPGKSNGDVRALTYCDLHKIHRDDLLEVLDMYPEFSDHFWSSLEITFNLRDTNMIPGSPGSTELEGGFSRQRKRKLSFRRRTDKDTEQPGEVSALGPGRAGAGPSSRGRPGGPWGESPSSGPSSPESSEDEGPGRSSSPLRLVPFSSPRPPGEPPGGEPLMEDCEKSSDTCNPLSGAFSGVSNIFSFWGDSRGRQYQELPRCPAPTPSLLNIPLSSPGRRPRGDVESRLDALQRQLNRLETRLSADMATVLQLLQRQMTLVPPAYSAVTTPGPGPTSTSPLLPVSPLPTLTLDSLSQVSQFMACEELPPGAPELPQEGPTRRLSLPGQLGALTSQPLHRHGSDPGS
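U2OS cells were transduced with wild-type KCNH2 virus (2.03 x 10^8 / mL) for 4 h at room temperature, then cultured overnight at 37 C. Thallium flux was read with FluxOr dye. Rate constants were normalized to DMSO controls.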
Starred values were filed as active, the others as inactive. Hits are enriched below; roughly 1.7% of the tested compounds scored in any of these assays. On the % scale 0 is the no-effect control and ±100 the full control effect.

Results for CCC(c1nnc(SCC(=O)Nc2ccc(N3CCOCC3)cc2)n1Cc1ccccc1)N(C)C (configuration not stated) ?
Giardia kill: 10; USP1 inh: -7%; KCNH2 3.1 inh: -3; KCNH2 WT inh: 8

What do the screens show for `CCOC(=O)c1cn(CC#N)c2cc(F)c(F)cc2c1=O`?
Giardia kill: -27; USP1 inh: -21%; KCNH2 3.1 inh: -4; Coupling enz: 0; KCNH2 WT inh: -70*

What do the screens show for `Cc1ccccc1-n1c(SCc2ccc(Cl)cc2)nc2[nH]ncc2c1=O`?
USP1 inh: -14%

How did CN1CC(=O)N(CC(=O)Nc2ccc(N(C)C)cc2)c2ccccc2C1=O do in these assays?
Giardia kill: 6; USP1 inh: -16%; KCNH2 3.1 inh: 6; Coupling enz: -42*; KCNH2 WT inh: 1

What do the screens show for `Cn1c2ccccc2c(=O)n2c(=O)c3ccccc3cc12`?
Coupling enz: -35*

Results for Cc1ccc2oc(-c3ccc(C)c(NC(=O)C(C)(C)Oc4ccc(Cl)cc4)c3)nc2c1 ?
USP1 inh: -13%

What do the screens show for `CCN(CC)c1ccc(/C=C(/C#N)c2nc3ccc(C)cc3[nH]2)c(OC(C)C)c1`?
Giardia kill: 8; USP1 inh: 25µM*; KCNH2 3.1 inh: inconclusive; Coupling enz: -1; KCNH2 WT inh: -70*

What do the screens show for `CCCN1CCC(N(CCc2ccccc2)Cc2ccccc2)CC1`?
Giardia kill: 27; USP1 inh: -24%; KCNH2 3.1 inh: -75*; Coupling enz: -1; KCNH2 WT inh: -20

What do the screens show for `COCCNC(=O)Cn1c(=O)n(-c2ccc(C)c(C)c2)c(=O)c2c3c(sc21)CCCCC3`?
USP1 inh: -10%

How did c1ccc(C2=NCCCN2)cc1 do in these assays?
Giardia kill: 2; USP1 inh: -16%; KCNH2 3.1 inh: 4; Coupling enz: 3; KCNH2 WT inh: 29

What do the screens show for `COc1ccc(CCNC(=O)C(=O)NCC2OCCN2S(=O)(=O)c2cc(F)ccc2F)cc1` (configuration not stated)?
Giardia kill: -12; USP1 inh: -14%; KCNH2 3.1 inh: -143*; Coupling enz: 0; KCNH2 WT inh: 8

How did COc1cc(C(=O)Nc2nc3ccc4nc(C)sc4c3s2)cc(OC)c1OC do in these assays?
Giardia kill: -10; USP1 inh: -7%; KCNH2 3.1 inh: -7; KCNH2 WT inh: 1

What do the screens show for `CN(C)S(=O)(=O)c1ccc2c(c1)C(=O)c1cc(S(=O)(=O)N(C)C)ccc1CC2`?
Giardia kill: -14

What do the screens show for `O=C(NCCc1ccccc1)c1ccc(-c2ccccc2C(F)(F)F)o1`?
Giardia kill: 1; USP1 inh: inconclusive; KCNH2 3.1 inh: -214*; Coupling enz: -2; KCNH2 WT inh: 1

Results for COc1ccc(CC2(CO)CCN(C/C=C/c3ccccc3OC)CC2)cc1 ?
Giardia kill: -10; USP1 inh: -6%; KCNH2 3.1 inh: -109*; Coupling enz: -2; KCNH2 WT inh: -90*

What do the screens show for `CCOC(=O)C1(CCc2ccccc2)CCN(Cc2cccc3nccnc23)CC1`?
Giardia kill: 8; USP1 inh: -9%; KCNH2 3.1 inh: -99*; Coupling enz: 0; KCNH2 WT inh: -34

Results for CCCCC(=O)Nc1ccc(C2C(=O)c3ccccc3C2=O)cc1 ?
Giardia kill: inconclusive; USP1 inh: -9%; KCNH2 3.1 inh: 0; KCNH2 WT inh: 0

What do the screens show for `COc1ccccc1S(=O)(=O)Cc1ccc(C(=O)N2CCN(c3cc(Cl)ccc3C)CC2)o1`?
USP1 inh: -16%

How did CC(C)c1ccc(/C=C2\SC(=S)N(CCC(=O)NCCCn3ccnc3)C2=O)cc1 do in these assays?
Giardia kill: -27; USP1 inh: -14%; KCNH2 3.1 inh: -77*; KCNH2 WT inh: -1

Results for O=C(O)c1cccc(COc2ccc3c(c2)CCC3)c1 ?
Giardia kill: -16; USP1 inh: -9%; KCNH2 3.1 inh: -112*; Coupling enz: 35; KCNH2 WT inh: 6

What do the screens show for `Cc1ccc(NC(=O)NCC2CCN(Cc3cccc(Cl)c3)CC2)cc1Cl`?
Giardia kill: -10; USP1 inh: -21%; KCNH2 3.1 inh: inconclusive; Coupling enz: 1; KCNH2 WT inh: 5

What do the screens show for `CCCC(=O)NC(=S)N1CCN(c2ccc([N+](=O)[O-])cc2)CC1`?
Giardia kill: -25; USP1 inh: 5%; KCNH2 3.1 inh: 3; Coupling enz: -32*; KCNH2 WT inh: 20

Results for CC(=O)NC1=C(NC2CCS(=O)(=O)C2)C(=O)c2ccccc2C1=O (configuration not stated) ?
Giardia kill: -1; USP1 inh: inconclusive; KCNH2 3.1 inh: 16; Coupling enz: -51*; KCNH2 WT inh: 2

What do the screens show for `Cc1cc(C)cc(NC(=O)CN(C)S(=O)(=O)c2ccc3c(c2)CCC(=O)N3)c1`?
USP1 inh: -12%

What do the screens show for `CC(=O)c1ccc(Nc2nc(-c3sc(C)nc3C)cs2)cc1`?
USP1 inh: -5%; KCNH2 3.1 inh: 5; KCNH2 WT inh: -134*

How did COc1ccc(Cl)cc1NC(=O)CSc1nc(-c2ccco2)cc(C(F)(F)F)n1 do in these assays?
USP1 inh: -7%

Results for O=C(Nc1ccc(F)c(Cl)c1)N1CCN(C(=O)c2nsc3ccccc23)CC1 ?
USP1 inh: -6%

What do the screens show for `COc1ccc(OC)c(-c2c3cc(O)c(=O)cc-3oc3cc(O)c(O)cc23)c1`?
Giardia kill: -17; USP1 inh: inconclusive; KCNH2 3.1 inh: -3; Coupling enz: -53*; KCNH2 WT inh: -17

Results for O=Cc1c2[nH]c3ccccc3c2cc2[nH]c3ccccc3c12 ?
Coupling enz: -15

How did COc1ccc(N(C)C(=O)C2CCCN2S(=O)(=O)c2cccc3nsnc23)c(OC)c1 (configuration not stated) do in these assays?
Giardia kill: -12; USP1 inh: -18%; KCNH2 3.1 inh: -7; KCNH2 WT inh: -208*

What do the screens show for `NNC(=O)c1cccn(Cc2ccc(Cl)cc2Cl)c1=O`?
Giardia kill: -1; USP1 inh: -12%; KCNH2 3.1 inh: -6; Coupling enz: 0; KCNH2 WT inh: -88*

Results for CNc1ccc(C(=O)Oc2cc(O/N=[N+](\[O-])N(C)C)c([N+](=O)[O-])cc2[N+](=O)[O-])cc1 ?
Giardia kill: -10; Coupling enz: -16

How did COc1ccc2c(c1)C(=O)[C@H](OC(=O)N[C@H]1CCCc3ccccc31)[C@@H](c1ccc(OC)c(Br)c1)O2 do in these assays?
Coupling enz: 0
